According to PubChem BioAssay (Tox21):
Records with an inconclusive call do not appear. Active and inactive are the calls of the source. Unless noted, the call rests on the fitted dose curve; in most records, active means well fitted curve in the direction sought with a large enough effect in the repeat runs; inconclusive means weak or mixed curves; inactive means no such curve, though single readings can be large; an effect the other way counts as inactive or inconclusive.

Assays:
[1] = qHTS assay to identify small molecule agonists of the hypoxia (HIF-1) signaling pathway - cell viability counter screen (AID 1224844; calls by dose curve; further: nearly all actives have a fitted effect of over 50% in size)
Summary of the method: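 ME-180 HRE-bla cells, 2,000/well, 0.5% dialyzed FBS; 5 hr settle, 17 hr compound at 37C/5% CO2; CCF4-AM reporter read first, then CellTiter-Glo luminescence after 30 min RT.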

[2] = qHTS assay to identify small molecule agonists of H2AX (AID 1224845; active means well fitted activation curve with a large enough effect in the signal ratio in the repeat runs, not every such curve was filed as active; the % refers to the signal ratio)
Summary of the method: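 Phospho-H2AX Ser139 measured by HTRF (ex 320 nm; em 665 and 620 nm) after 24 hr antibody incubation. Compounds, 15 concentrations, 0.76% DMSO, were applied to CHO-K1 cells for 3hr at 37C before lysis.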

[3] = qHTS assay to identify small molecule agonists of the hypoxia (HIF-1) signaling pathway (AID 1224846; active means well fitted activation curve with a large enough effect in the signal ratio in the repeat runs, not every such curve was filed as active; the % refers to the signal ratio)
Summary of the method: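 Cell line: CellSensor HRE-bla ME-180; 2,000 cells/well; 0.5% dialyzed FBS; 5 h preincubation; DMSO compound pin transfer; 17 h, 37C, 5% CO2; CCF4-AM added; bla FRET signal scored for activation.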

[4] = qHTS assay to identify small molecule agonists of H2AX - cell viability counter screen (AID 1224847; calls by dose curve; further: top concentration of the series differs between compounds; nearly all actives have a fitted effect of over 30% in size)
Summary of the method: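 Compounds tested at 15 concentrations were incubated 3 hr at 37C with wild-type CHO-K1 cells; cellular ATP-based luminescence (CellTiter-Glo) indicated viability.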

[5] = qHTS RealTime-Glo MT Cell Viability Assay in HepG2 cells - 24 hour (AID 1224867); further: nearly all actives have a fitted effect of over 50% in size
Summary of the method: (§1)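 Compound treatment began 5 h after plating HepG2 cells (600/well) with NanoLuc luciferase and prosubstrate. Plates stayed at 37 C for 40 h; luminescence was captured at six time points, 0 h through 40 h.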

[6] = qHTS RealTime-Glo MT Cell Viability Assay in HEK293 cells - 32 hour (AID 1224868); further: top concentration of the series differs between compounds; nearly all actives have a fitted effect of over 50% in size
Summary of the method: (§2)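 Quantitative high-throughput screen of the Tox21 10K library in HEK293: cells and RealTime-Glo reagents plated together, compound added at 5 h, luminescence monitored through 40 h at 37 C.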

[7] = A CellTox Green Cytotoxicity Assay to monitor cytotoxicity in HEK293 cells - 0 hour (AID 1224869); further: nearly all actives have a fitted effect of over 50% in size
Summary of the method: (§3)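 Nonlytic real-time cytotoxicity: HEK293 + CellTox Green reagent plated, 5 h preincubation, pintool compound addition (23 nL in DMSO), 37 C for 40 h, fluorescence measured at successive time points.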

[8] = qHTS RealTime-Glo MT Cell Viability Assay in HepG2 cells - 40 hour (AID 1224870); further: nearly all actives have a fitted effect of over 50% in size
Summary of the method: (§4)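 Real-time viability: cells seeded at 600 per well together with NanoLuc and cell-permeant prosubstrate, compounds added after 5 h incubation. Luminescence tracked at 0, 8, 16, 24, 32 and 40 h of exposure.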

[9] = A CellTox Green Cytotoxicity Assay to monitor cytotoxicity in HEK293 cells - 40 hour (AID 1224871); further: nearly all actives have a fitted effect of over 45% in size
Summary of the method: as §3

[10] = qHTS RealTime-Glo MT Cell Viability Assay in HEK293 cells - 16 hour (AID 1224872)
Summary of the method: as §2

[11] = qHTS RealTime-Glo MT Cell Viability Assay in HepG2 cells - 8 hour (AID 1224873); further: nearly all actives have a fitted effect of over 55% in size
Summary of the method: as §4

[12] = qHTS RealTime-Glo MT Cell Viability Assay in HEK293 cells - 40 hour (AID 1224874); conditions: RealTime-Glo luminescence; max response: active compounds read low; further: nearly all actives have a fitted effect of over 50% in size
Summary of the method: (§5)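 Cells were seeded together with NanoLuc luciferase and a prosubstrate that viable cells reduce to a luciferase substrate. After a 5 h incubation at 37 C/5% CO2, compounds were added and luminescence was measured repeatedly during 40 h of treatment.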

[13] = A CellTox Green Cytotoxicity Assay to monitor cytotoxicity in HEK293 cells - 24 hour (AID 1224875); further: nearly all actives have a fitted effect of over 45% in size
Summary of the method: as §3

[14] = A CellTox Green Cytotoxicity Assay to monitor cytotoxicity in HepG2 cells - 16 hour (AID 1224876); further: nearly all actives have a fitted effect of over 45% in size
Summary of the method: (§6)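 Read-out is fluorescence of a cyanine dye excluded from live cells that stains DNA of dead HepG2 cells, with signal proportional to cytotoxicity. Plates were read at 0, 8, 16, 24, 32 and 40 h after compound addition.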

[15] = qHTS RealTime-Glo MT Cell Viability Assay in HepG2 cells - 32 hour (AID 1224877); further: nearly all actives have a fitted effect of over 55% in size
Summary of the method: as §1

[16] = A CellTox Green Cytotoxicity Assay to monitor cytotoxicity in HepG2 cells - 24 hour (AID 1224878); further: nearly all actives have a fitted effect of over 45% in size
Summary of the method: as §6

[17] = A CellTox Green Cytotoxicity Assay to monitor cytotoxicity in HepG2 cells - 40 hour (AID 1224879); further: nearly all actives have a fitted effect of over 40% in size
Summary of the method: as §6

[18] = qHTS RealTime-Glo MT Cell Viability Assay in HEK293 cells - 0 hour (AID 1224880)
Summary of the method: as §5

[19] = qHTS assay to identify small molecule antagonists of the estrogen related receptor (ERR) signaling pathway from Tox21 library (AID 1224848); further: nearly all actives have a fitted effect of over 50% in size
Summary of the method: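 Reading was by luminescence 30 min after ONE-Glo addition. Before that, ERR cells at 2,000 per well had rested 6 h at 37 C/5% CO2 and then received pin-tooled compounds in DMSO for 18 h at 37 C.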

[20] = qHTS assay to identify small molecule agonists of the estrogen related receptor (ERR) signaling pathway from Tox21 library (AID 1224849; calls by dose curve; further: nearly all actives have a fitted effect of over 15% in size); conditions: ERR reporter cell line, ONE-Glo luciferase, 18 h
Summary of the method: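 ERR cells, 6 h pre-incubation 37 C/5% CO2; cpd in DMSO pinned; 18 h 37 C; ONE-Glo added, 30 min RT; luminescence read. Agonist mode, qHTS.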
On the % scale 0 is the no-effect control and ±100 the full control effect.

SCc1ccccc1
inactive: Potency [1] | Potency [2] | outcome [3] | Potency [4] | Potency [5] | Potency [6] | Potency [7] | Potency [8] | Potency [9] | Potency [10] | Potency [11] | max response [12] 5.57% | Potency [13] | Potency [14] | Potency [15] | Potency [16] | Potency [17] | outcome [18]

NP(N)(=O)NC(=O)c1ccc(F)cc1
inactive: Potency [1] | Potency [2] | outcome [3] | Potency [4] | Potency [19] | activity change, positive = activation ([20]; at 42.5 µM (top of the series)) -0.0729% | Potency [5] | Potency [6] | Potency [7] | Potency [8] | Potency [9] | Potency [10] | Potency [11] | max response [12] 1.36% | Potency [13] | Potency [14] | Potency [15] | Potency [16] | Potency [17] | outcome [18]

CCOP(=S)(S)OCC
inactive: Potency [1] | Potency [2] | outcome [3] | Potency [4] | Potency [19] | activity change, positive = activation ([20]; at 92.4 µM (top of the series)) -3.44% | Potency [5] | Potency [6] | Potency [7] | Potency [8] | Potency [9] | Potency [10] | Potency [11] | max response [12] 2.46% | Potency [13] | Potency [14] | Potency [16] | Potency [17] | outcome [18]

CC(C)(C)NCC(O)c1ccccc1Cl (centres undefined)
inactive: Potency [1] | Potency [2] | outcome [3] | Potency [4] | Potency [19] | activity change, positive = activation ([20]; at 42.5 µM (top of the series)) 4.93% | Potency [5] | Potency [6] | Potency [7] | Potency [8] | Potency [9] | Potency [10] | Potency [11] | max response [12] 4.08% | Potency [13] | Potency [16] | Potency [17] | outcome [18]

CC(C)(C)N(NC(=O)c1ccc(Cl)cc1)C(=O)c1ccccc1
inactive: Potency [1] | Potency [2] | outcome [3] | Potency [4] | activity change, positive = activation ([20]; at 92.4 µM (top of the series)) -30.6% | Potency [5] | Potency [7] | Potency [8] | Potency [9] | Potency [11] | Potency [13] | Potency [14] | Potency [15] | Potency [16] | Potency [17] | outcome [18]

O=C(O)c1ccc(=O)[nH]c1
inactive: Potency [1] | Potency [2] | outcome [3] | Potency [4] | Potency [19] | activity change, positive = activation ([20]; at 42.5 µM (top of the series)) 5.02% | Potency [5] | Potency [6] | Potency [8] | Potency [9] | Potency [10] | max response [12] 5.8% | Potency [13] | Potency [14] | Potency [15] | Potency [16] | Potency [17] | outcome [18]

C[C@H]1[C@@H]2Cc3ccc(O)cc3[C@@]1(C)CCN2C
inactive: Potency [1] | Potency [2] | outcome [3] | Potency [4] | Potency [19] | activity change, positive = activation ([20]; at 240 µM (top of the series)) 8.81% | Potency [5] | Potency [6] | Potency [7] | Potency [8] | Potency [10] | Potency [11] | max response [12] -5.05% | Potency [13] | Potency [15] | Potency [16] | Potency [17] | outcome [18]

CC(C)CCCCCCCOC(=O)c1ccccc1C(=O)OCCCCCCCC(C)C
inactive: Potency [1] | Potency [2] | outcome [3] | Potency [4] | Potency [19] | activity change, positive = activation ([20]; at 92.4 µM (top of the series)) 0.464% | Potency [5] | Potency [6] | Potency [7] | Potency [8] | Potency [9] | Potency [10] | Potency [11] | max response [12] 11.2% | Potency [13] | Potency [14] | Potency [15] | Potency [16] | Potency [17] | outcome [18]

CCOC(C(=O)OCCN(C)C)(c1ccccc1)c1ccccc1
inactive: Potency [1] | Potency [2] | outcome [3] | Potency [4] | Potency [19] | activity change, positive = activation ([20]; at 42.5 µM (top of the series)) -1.78% | Potency [5] | Potency [6] | Potency [8] | Potency [9] | Potency [10] | Potency [11] | max response [12] -21.4% | Potency [13] | Potency [14] | Potency [15] | Potency [16] | Potency [17] | outcome [18]

ClCc1ccccc1Cl
inactive: Potency [1] | Potency [2] | outcome [3] | Potency [4] | Potency [19] | activity change, positive = activation ([20]; at 92.4 µM (top of the series)) 8.41% | Potency [5] | Potency [6] | Potency [7] | Potency [8] | Potency [9] | Potency [10] | Potency [11] | max response [12] -3.09% | Potency [13] | Potency [14] | Potency [15] | Potency [16] | Potency [17] | outcome [18]

CN(C1CCCCC1)C1CCCCC1
inactive: Potency [1] | Potency [2] | outcome [3] | Potency [4] | Potency [5] | Potency [6] | Potency [7] | Potency [8] | Potency [9] | Potency [10] | Potency [11] | max response [12] -2.03% | Potency [13] | Potency [14] | Potency [15] | Potency [16] | Potency [17] | outcome [18]

O=C(O)c1cc(I)cc(I)c1I
inactive: Potency [1] | Potency [2] | outcome [3] | Potency [4] | Potency [5] | Potency [6] | Potency [7] | Potency [8] | Potency [9] | Potency [10] | Potency [11] | max response [12] -4.51% | Potency [13] | Potency [14] | Potency [15] | Potency [16] | Potency [17] | outcome [18]

CC(CC(C(N)=O)(c1ccccc1)c1ccccc1)N(C)C (centres undefined)
inactive: Potency [1] | Potency [2] | outcome [3] | Potency [4] | Potency [5] | Potency [6] | Potency [7] | Potency [8] | Potency [9] | Potency [10] | Potency [11] | max response [12] 3.65% | Potency [13] | Potency [15] | Potency [16] | Potency [17] | outcome [18]
